Results: PubChem BioAssay AID1159580 (chemical genetic matrix, 2015)
Hit rate of the full screen: of about 5,500 compounds, about 2,000 (36%) were called active. Inconclusive results (about 18%) are left out. No stated cut-off is given here; in the data, active means normalized growth mostly below about 0.91 (no sharp cut-off); inconclusive means no clear call, values can overlap the other calls; inactive means mostly above about 0.92. The list shows a part of the results.

Assay: chemical genetic growth profiling, strain panel (AID 1159580);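 further: tested at 20 µM; growth read once vehicle control cultures reached saturation at 30 °C; 1 = growth at the plate median or of vehicle wells; lower values mean less growth of the strain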
Conditions: growth OD

Measured: normalized growth

CCC(C)C(=O)O[C@H]1[C@H](O)C2C(CN3CC(C)CCC3[C@@]2(C)O)C2C[C@]34O[C@]5(O)C(OC(=O)C(C)(O)CC)CC[C@@]3(C)C5C(OC(C)=O)[C@@H](OC(C)=O)C4[C@@]21O (stereo partly specified)
inactive: S. cerevisiae deletion strains, locus YKL009W, strain mrt4, active compounds read low 1.01 | S. cerevisiae deletion strains, locus YKL068W, active compounds read low 1.01 | S. cerevisiae deletion strains, locus YKL085W, strain MDH1 (second series), active compounds read low 1.03 | S. cerevisiae deletion strains, locus YKL085W, strain MDH1, active compounds read low 1.03 | S. cerevisiae deletion strains, locus YKL160W, strain elf1, active compounds read low 1.04 | S. cerevisiae deletion strains, locus YKL190W, strain CNB1, active compounds read low 1 | S. cerevisiae deletion strains, locus YKR001C, strain vps1, active compounds read low 0.983 | S. cerevisiae deletion strains, locus YKR026C, strain gcn3, active compounds read low 1.01 | S. cerevisiae deletion strains, locus YKR091W, strain srl3, active compounds read low 1.02 | S. cerevisiae deletion strains, locus YLL001W, strain dnm1, active compounds read low 1.02 | S. cerevisiae deletion strains, locus YLL026W, active compounds read low 1.01 | S. cerevisiae deletion strains, locus YLL041C, strain sdh2, active compounds read low 1.04 | S. cerevisiae deletion strains, locus YLR027C, strain aat2, active compounds read low 1.02 | S. cerevisiae deletion strains, locus YLR039C, strain RIC1, active compounds read low 1.02 | S. cerevisiae deletion strains, locus YLR058C, strain SHM2, active compounds read low 1.01 | S. cerevisiae deletion strains, locus YLR102C, strain apc9, active compounds read low 0.995 | S. cerevisiae deletion strains, locus YLR113W, strain HOG1, active compounds read low 0.983 | S. cerevisiae deletion strains, locus YLR221C, strain rsa3, active compounds read low 1.01 | S. cerevisiae deletion strains, locus YLR258W, strain gsy2, active compounds read low 1.01 | S. cerevisiae deletion strains, locus YLR262C, strain YPT6 (second series), active compounds read low 1.02 | S. cerevisiae deletion strains, locus YLR262C, strain YPT6, active compounds read low 1.05 | S. cerevisiae deletion strains, locus YLR268W, strain sec22, active compounds read low 0.984 | S. cerevisiae deletion strains, locus YLR320W, strain mms22, active compounds read low 1.02 | S. cerevisiae deletion strains, locus YLR330W, strain CHS5, active compounds read low 1.01 | S. cerevisiae deletion strains, locus YLR342W, strain FKS1 (second series), active compounds read low 1 | S. cerevisiae deletion strains, locus YLR342W, strain FKS1, active compounds read low 1.01 | S. cerevisiae deletion strains, locus YLR357W, strain rsc2, active compounds read low 1.01 | S. cerevisiae deletion strains, locus YLR370C, strain arc18, active compounds read low 1.03 | S. cerevisiae deletion strains, locus YLR371W, strain rom2, active compounds read low 0.984 | S. cerevisiae deletion strains, locus YLR384C, strain iki3, active compounds read low 1.02 | S. cerevisiae deletion strains, locus YLR418C, strain cdc73, active compounds read low 0.994 | S. cerevisiae deletion strains, locus YML016C, strain PPZ1, active compounds read low 1.01 | S. cerevisiae deletion strains, locus YML032C, strain rad52, active compounds read low 0.989 | S. cerevisiae deletion strains, locus YML120C, strain ndi1, active compounds read low 1.01 | S. cerevisiae deletion strains, locus YML124C, strain tub3, active compounds read low 0.981 | S. cerevisiae deletion strains, locus YMR058W, strain fet3, active compounds read low 1.02 | S. cerevisiae deletion strains, locus YMR078C, strain ctf18, active compounds read low 0.986 | S. cerevisiae deletion strains, locus YMR125W, strain sto1, active compounds read low 1.02 | S. cerevisiae deletion strains, locus YMR129W, active compounds read low 1.02 | S. cerevisiae deletion strains, locus YMR205C, strain PFK2, active compounds read low 1.03 | S. cerevisiae deletion strains, locus YMR223W, strain ubp8, active compounds read low 0.985 | S. cerevisiae deletion strains, locus YMR231W, strain pep5, active compounds read low 1.02 | S. cerevisiae deletion strains, locus YMR263W, strain SAP30, active compounds read low 1 | S. cerevisiae deletion strains, locus YMR307W, strain GAS1, active compounds read low 1.02 | S. cerevisiae deletion strains, locus YNL067W, strain RPL9B, active compounds read low 1.02 | S. cerevisiae deletion strains, locus YNL071W, strain lat1, active compounds read low 1.03 | S. cerevisiae deletion strains, locus YNL128W, strain TEP1, active compounds read low 1.01 | S. cerevisiae deletion strains, locus YNL153C, strain GIM3, active compounds read low 1.01 | S. cerevisiae deletion strains, locus YNL183C, strain NPR1, active compounds read low 0.99 | S. cerevisiae deletion strains, locus YNL209W, strain ssb2, active compounds read low 1.02 | S. cerevisiae deletion strains, locus YNL233W, strain BNI4, active compounds read low 1.01 | S. cerevisiae deletion strains, locus YNL248C, strain rpa49, active compounds read low 1.08 | S. cerevisiae deletion strains, locus YNL250W, strain rad50, active compounds read low 0.984 | S. cerevisiae deletion strains, locus YNL271C, strain bni1, active compounds read low 0.982 | S. cerevisiae deletion strains, locus YNL298W, strain CLA4, active compounds read low 0.991 | S. cerevisiae deletion strains, locus YNL307C, strain MCK1, active compounds read low 0.994 | S. cerevisiae deletion strains, locus YNL322C, strain KRE1 (second series), active compounds read low 1.02 | S. cerevisiae deletion strains, locus YNL322C, strain KRE1, active compounds read low 1.01 | S. cerevisiae deletion strains, locus YNR049C, strain mso1, active compounds read low 1 | S. cerevisiae deletion strains, locus YNR052C, strain pop2, active compounds read low 1 | S. cerevisiae deletion strains, locus YOL006C, strain TOP1, active compounds read low 1.01 | S. cerevisiae deletion strains, locus YOL012C, strain htz1 0.797 | S. cerevisiae deletion strains, locus YOL147C, strain pex11, active compounds read low 0.994 | S. cerevisiae deletion strains, locus YOR001W, strain rrp6, active compounds read low 0.998 | S. cerevisiae deletion strains, locus YOR061W, strain CKA2, active compounds read low 1.01 | S. cerevisiae deletion strains, locus YOR069W, strain VPS5, active compounds read low 1.01 | S. cerevisiae deletion strains, locus YOR070C, strain gyp1, active compounds read low 1.03 | S. cerevisiae deletion strains, locus YOR080W, strain dia2, active compounds read low 1.04 | S. cerevisiae deletion strains, locus YOR083W, strain WHI5, active compounds read low 1.04 | S. cerevisiae deletion strains, locus YOR106W, strain vam3, active compounds read low 1.06 | S. cerevisiae deletion strains, locus YOR136W, strain idh2, active compounds read low 0.984 | S. cerevisiae deletion strains, locus YOR144C, strain elg1, active compounds read low 0.996 | S. cerevisiae deletion strains, locus YOR184W, strain ser1, active compounds read low 0.982 | S. cerevisiae deletion strains, locus YOR231W, strain MKK1, active compounds read low 0.992 | S. cerevisiae deletion strains, locus YOR265W, strain rbl2, active compounds read low 0.998 | S. cerevisiae deletion strains, locus YOR270C, strain vph1, active compounds read low 1.11 | S. cerevisiae deletion strains, locus YOR290C, strain snf2, active compounds read low 1.06 | S. cerevisiae deletion strains, locus YOR316C, strain cot1, active compounds read low 0.99 | S. cerevisiae deletion strains, locus YPL051W, strain arl3, active compounds read low 1.01 | S. cerevisiae deletion strains, locus YPL055C, strain LGE1, active compounds read low 1.02 | S. cerevisiae deletion strains, locus YPL078C, strain atp4, active compounds read low 1.05 | S. cerevisiae deletion strains, locus YPL106C, strain sse1, active compounds read low 0.995 | S. cerevisiae deletion strains, locus YPL240C, strain hsp82, active compounds read low 1.01 | S. cerevisiae deletion strains, locus YPL241C, strain CIN2, active compounds read low 0.988 | S. cerevisiae deletion strains, locus YPL256C, strain CLN2, active compounds read low 1.04 | S. cerevisiae deletion strains, locus YPR119W, strain clb2, active compounds read low 0.984 | S. cerevisiae deletion strains, locus YPR141C, strain kar3, active compounds read low 0.987 | S. cerevisiae deletion strains, locus YPR163C, strain tif3, active compounds read low 0.99 | S. cerevisiae deletion strains, locus YPR167C, strain met16, active compounds read low 0.974 | S. cerevisiae deletion strains, strain wtn01, active compounds read low 0.991 | S. cerevisiae strains, strain wild type, active compounds read low 1
